# Calls of active or inactive are those of the source. Where a call stands in place of a potency, no number is given. The call rests on the fitted dose curve.
# Molecular target: Acetylcholinesterase (Homo sapiens) (UniProt P22303)
# Experiment: Acetylcholinesterase (AChE) small molecule antagonists: enzyme-based qHTS assay (AID 1347397); further: nearly all actives have a fitted effect of over 55% in size
# Details: Potency: AChE enzyme activity inhibition; series mostly up to 115 µM
# Outline: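 Human recombinant acetylcholinesterase; substrate acetylthiocholine; thiocholine quantified with DTNB (colorimetric). Compound preincubation 30 min RT; reaction 10 min RT.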
# Potency means the concentration at half of the fitted maximal effect.
# Sequence of Acetylcholinesterase (Homo sapiens) (P22303 whole entry, looked up): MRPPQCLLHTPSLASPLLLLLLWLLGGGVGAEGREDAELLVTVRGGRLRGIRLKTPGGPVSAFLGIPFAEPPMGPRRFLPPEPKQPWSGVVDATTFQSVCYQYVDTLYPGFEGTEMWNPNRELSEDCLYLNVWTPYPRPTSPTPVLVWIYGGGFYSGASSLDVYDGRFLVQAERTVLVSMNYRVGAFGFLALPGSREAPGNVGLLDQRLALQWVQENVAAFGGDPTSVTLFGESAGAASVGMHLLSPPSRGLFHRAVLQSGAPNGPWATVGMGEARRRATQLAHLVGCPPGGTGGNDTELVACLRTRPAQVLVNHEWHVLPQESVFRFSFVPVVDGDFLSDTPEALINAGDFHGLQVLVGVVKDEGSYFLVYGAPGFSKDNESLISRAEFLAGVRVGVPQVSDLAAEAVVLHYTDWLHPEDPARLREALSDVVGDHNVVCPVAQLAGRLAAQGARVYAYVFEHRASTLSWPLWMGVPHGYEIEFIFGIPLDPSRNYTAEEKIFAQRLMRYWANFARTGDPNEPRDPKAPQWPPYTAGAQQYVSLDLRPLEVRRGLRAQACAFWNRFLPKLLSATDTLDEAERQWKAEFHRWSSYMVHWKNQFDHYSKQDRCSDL
row,Compound,Potency
1,CC(C)[N+](=O)[O-],inactive
2,CC(CC(C#N)(c1ccccc1)c1ccccc1)N(C)C (configuration not stated),inactive
3,O=[N+]([O-])c1cccc2cccnc12,inactive
4,C[C@@H]1CN(C2CCC(C#N)(c3ccc(F)cc3)CC2)CC[C@]1(C(=O)O)c1ccccc1 (some centres not stated),inactive
5,C[C@]1(O)CC[C@H]2[C@@H]3CCC4=CC(=O)CC[C@]4(C)[C@@]3(F)[C@@H](O)C[C@@]21C,inactive
6,C#CCN1C(=O)COc2cc(F)c(N3C(=O)C4=C(CCCC4)C3=O)cc21,inactive
7,COC(=O)C(C)Oc1ccc(Oc2ccc(Cl)cc2Cl)cc1 (configuration not stated),inactive
8,O=C1OC(=O)C2C1C1(Cl)C(Cl)=C(Cl)C2(Cl)C1(Cl)Cl (configuration not stated),inactive
9,CCSC(=O)N(CC)C1CCCCC1,inactive
10,CC1=C(C(=O)Nc2ccccc2)S(=O)(=O)CCO1,inactive
11,Nc1cc2c3c(c1)C(c1ccccc1)=N[C@@H](NC(=O)c1cccnc1)C(=O)N3CC2,inactive
12,COc1cc2c(cc1OC)[C@@]13CCN4CC5=CCO[C@H]6CC(=O)N2[C@H]1[C@H]6[C@H]5C[C@H]43,inactive
13,COC(=O)c1ccccc1S(=O)(=O)NC(=O)Nc1nc(C)cc(C)n1,inactive
14,N#Cc1c(Cl)cccc1Cl,inactive
15,CC1=NNC(=O)N(/N=C/c2cccnc2)C1,inactive
16,CCCSC(=O)Cl,inactive
17,OCCSCSCCO,inactive
18,CCOC(=O)/C=C(C)/C=C/C[C@@H](C)CCCC(C)C,inactive
19,CCOC(=O)C1(c2ccccc2)CCN(CCc2ccc(N)cc2)CC1,inactive

row,Compound,Potency
1,N#CC(Cl)(Cl)Cl,inactive
2,CCOP(=S)(OCC)SCSP(=S)(OCC)OCC,63.3 µM (active)
3,O=[N+]([O-])c1ccc2c3c(cccc13)CC2,inactive
4,C(CCOCC1CO1)COCC1CO1 (configuration not stated),inactive
5,CC(N)=S,inactive
6,COC(=O)C(c1ccccc1)C1CCCCN1 (configuration not stated),inactive
7,O=CNC(N1CCN(C(NC=O)C(Cl)(Cl)Cl)CC1)C(Cl)(Cl)Cl (configuration not stated),inactive
8,O=[N+]([O-])c1ccc(CBr)cc1,inactive
9,CCCCP(CCCC)CCCC,inactive
10,C=C(C)CN(CC)c1c([N+](=O)[O-])cc(C(F)(F)F)cc1[N+](=O)[O-],inactive
11,CCCCc1ccc(O)cc1,inactive
12,CCN(CC)C(=O)[C@@H]1C=C2c3cccc4[nH]cc(c34)C[C@H]2N(C)C1,104 µM (active)
13,CC(Oc1ccc(Oc2ncc(C(F)(F)F)cc2Cl)cc1)C(=O)O (configuration not stated),inactive
14,CCC(C)(C)c1cc(-n2nc3ccccc3n2)c(O)c(C(C)(C)CC)c1,inactive
15,CC(Cl)(Cl)[N+](=O)[O-],inactive
16,O=c1oc2ccccc2c(O)c1C1CCCc2ccccc21 (configuration not stated),inactive
17,O=C1OC(CCN2CCCCC2)OC1(c1ccccc1)c1ccccc1 (configuration not stated),inactive
18,COc1cc(OC)nc(NC(=O)NS(=O)(=O)c2ncccc2OCC(F)(F)F)n1,inactive

# Reference: PubChem BioAssay (Tox21)
